Compound activity as filed in PubChem BioAssay.
The sample as a whole holds a higher share of hits than the screen did.
AmpC inh detg = qHTS Inhibitors of AmpC Beta-Lactamase (assay with detergent). AID 485294, 2010. Potency, µM (titrated, usually from 114 µM), for inactives: at the top dose activity change, negative = inhibition, actives largely listed as inhibitors. 370,000 compounds, 0.041% hits. AmpC hydrolysis of nitrocefin, absorbance 480 nm, 0.01% Triton;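 note: potency is the fitted concentration of half-maximal effect; 0% = no-compound wells and -100% = no-enzyme wells; nearly all actives have a fitted effect of over 25% in size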
Target sequence (P00811 whole entry, looked up): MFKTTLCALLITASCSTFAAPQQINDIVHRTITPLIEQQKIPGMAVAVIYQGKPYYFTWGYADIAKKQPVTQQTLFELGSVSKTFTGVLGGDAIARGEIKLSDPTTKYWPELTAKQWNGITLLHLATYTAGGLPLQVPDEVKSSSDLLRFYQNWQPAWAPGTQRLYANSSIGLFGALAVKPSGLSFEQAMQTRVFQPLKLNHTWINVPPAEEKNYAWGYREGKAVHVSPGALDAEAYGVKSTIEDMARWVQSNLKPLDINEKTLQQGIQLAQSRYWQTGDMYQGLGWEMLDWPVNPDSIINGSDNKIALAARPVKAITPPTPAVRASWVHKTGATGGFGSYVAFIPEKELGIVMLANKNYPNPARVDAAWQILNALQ
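20 mM phosphate pH 7.0 + 0.01% (detergent screen) or 0.0001% Triton X-100; 5.3 nM AmpC reagent; cpd preinc 15 min RT; nitrocefin (800 uM stock) to start; A480 q20 s × 4 min; Activity was normalised to no-enzyme and no-compound control wells.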
SARS PLpro yeast = qHTS of Yeast-based Assay for SARS-CoV PLP; Potency, µM (top dose mostly 32.9 µM), for inactives: at the top dose activity, positive = growth rescue, hits mostly activators; AID 485353, 2010; S. cerevisiae expressing SARS-CoV PLpro, growth rescue; 330,000 compounds, 0.19% hits; calls by dose curve; note: potency is the fitted concentration of half-maximal effect; 0% is about no effect; nearly all actives have a fitted effect of over 55% in size
Shiga toxin inh = A qHTS for Small Molecule Inhibitors of Shiga Toxin. Vero cells, Shiga toxin protein synthesis inhibition reporter. inhibition, % at 38.7 µM. 290,000 compounds, 9.2% hits. AID 2315, 2010; in the data active = inhibition mostly above about 28%, no sharp cut-off; inactive = mostly below about 43%; note: 0% is about no effect
AMA1 RON2 block = qHTS for Inhibitors of AMA1-RON; Towards Development of Antimalarial Drug Lead: Primary Screen | AID 720542, 2013 | Potency, µM (highest dose often 58.2 µM), for inactives: at the top dose activity change, negative = inhibition, hits mostly inhibitors | 360,000 compounds, 0.2% hits | AlphaScreen AMA1-biotinylated RON2 peptide binding;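 note: potency is the fitted concentration of half-maximal effect; 0% = vehicle wells and -100% = peptide control; nearly all actives have a fitted effect of over 45% in size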
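AMA1 (3D7) with his tag at 25 nM final met compounds first, then biotinylated RON2 peptide at 25 nM; detection used donor plus acceptor beads, 10 µg/mL apiece, read by AlphaScreen after 30 min at room temperature.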
AmpC inh no detg = qHTS Inhibitors of AmpC Beta-Lactamase (assay without detergent). Potency, µM (highest dose often 57.1 µM), inactives show at the top dose activity change, negative = inhibition, actives largely listed as inhibitors. P00811. AmpC nitrocefin hydrolysis, absorbance 480 nm, 0.0001% Triton. AID 485341, 2010. 330,000 compounds, 0.52% hits;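 note: potency is the fitted concentration of half-maximal effect; plate controls were no compound for no effect and no enzyme for full effect; nearly all actives have a fitted effect of over 20% in size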
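AmpC (5.3 nM in the dispensed reagent) in 20 mM phosphate pH 7.0 with 0.01% (detergent screen) or 0.0001% Triton X-100 was preincubated with compounds for 15 min at room temperature. Nitrocefin was then added from an 800 uM solution, and hydrolysis was followed at 480 nm.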
Cycloheximide cs = Cycloheximide Counterscreen for Small Molecule Inhibitors of Shiga Toxin. cell reporter, cycloheximide protein synthesis inhibition counterscreen. max response, %. 300,000 compounds, 12% hits. AID 2314, 2010; in the data active = max response mostly above about 13%, no sharp cut-off; inactive = mostly below about 14%; note: read at 38.3 µM for the half of the compounds with a filed dose; 0% is about no effect
Numbers without * were called inactive; ? = inconclusive; . = not tested or not shown; + = active, no number; [ ] = remark or other dose. Unless noted, calls come from the whole dose curve; as a rule, active = well fitted curve in the direction sought with a large enough effect; inconclusive = small, poorly fitted or top-dose-only effect, or another doubt; inactive = no such curve, though single readings can be large; an effect the other way counts as inactive or inconclusive.

SMILES	AmpC inh detg	SARS PLpro yeast	Shiga toxin inh	AMA1 RON2 block	AmpC inh no detg	Cycloheximide cs
N/C(=N\OC(=O)c1ccc(Cl)cc1[N+](=O)[O-])c1ccccn1	-6%	-25%	118*	15%	-13%	48*
O=C1CCC/C1=C/Nc1ccc(Cl)cc1	-4%	-4%	72*	-4%	-16%	30*
CSc1ncccc1C(=O)Nc1nc2ccc(S(C)(=O)=O)cc2s1	1%	-2%	35	4%	-28%	15
O=C(/C(C=Nc1ccc(Br)cc1)=C(/O)c1ccco1)C(F)(F)F	-13%	5%	+	-6%[11.6 µM]	-3%	42*
Cc1ccc(SCC(=O)N2CCN(c3ccccn3)CC2)cc1	0%	3%	52*	8%	3%	18*
COc1ccc(OCC(=O)N/N=C2\CCc3ccccc32)cc1	-15%	7%	13	-18%	-5%	1
COc1ccc(C(=O)Nc2cc(C)on2)cc1	-11%	-1%	47	32%	-12%	27*
O=C(NNC(=S)Nc1ccccc1C(F)(F)F)c1ccc(Br)o1	4%	-2%	101*	94%	-25%	30*
O=C(C=Cc1ccccc1)c1cccs1	.	.	.	20%	.	.
O=C(COC(=O)/C=C/c1ccc(OC(F)F)cc1)NCc1cccs1	0%	?	10	4%[11.6 µM]	-14%	11
O=C(COc1ccccc1[N+](=O)[O-])OCC(=O)N1CCC(Cc2ccccc2)CC1	5%	4%	11	6%	22%	-2
Cc1cccc(-c2nsc(SCC(=O)NCC3CCCO3)n2)c1 (stereo not given)	1%	-1%	91*	2%	50%	44*
Cc1nn(-c2ccccc2)c(C)c1C(=O)NCCc1ccc(Cl)cc1	6%	-5%	-17	-3%	-12%	-2
Cc1c(NC(=O)c2ccc(S(=O)(=O)N3CC(C)OC(C)C3)cc2)c(=O)n(-c2ccccc2)n1C (stereo not given)	-8%	1%	-1	-5%	-7%	-5
CC(C)CCNC(=O)C(C)N(Cc1ccc(F)cc1)C(=O)c1ccc(CN2CCCCC2)o1 (stereo not given)	?	-2%	-3	0%	144%	2
Cc1ccc(-c2ccc(/C=N/NC(=S)Nc3ccccc3)o2)cc1[N+](=O)[O-]	-6%	22%	15	11%	3.5µM*	-1
O=C(/C=C/c1cccc([N+](=O)[O-])c1)Nc1cccc(NC(=O)c2ccco2)c1	?	2%	19	-29%	3.2µM*	11
COc1cccc(C2C(C#N)=C(N)OC(C(C)(C)C)=C2C#N)c1 (stereo not given)	-6%	-7%	15	-10%	-32%	-4
COCCOC(=O)C1=C(C)NC(=O)NC1c1cccc(F)c1 (stereo not given)	0%	1%	1	-4%	-7%	-4
CCCCCCNC(=O)CC(NS(=O)(=O)c1ccc(NC(C)=O)cc1)C(C)C (stereo not given)	3%	4%	-9	31%	-6%	-4
CCN(CC)c1ccc(C(=O)N/N=C/c2ccccc2OC(F)F)cc1	4%	8.9µM*	28	14%	-32%	26*
O=C(CNCc1ccccc1Cl)Nc1ccc2c(c1)OCCO2	-6%	1%	87*	?	-9%	45*
COc1ccc(O)c(/C=N/NC(=O)c2ccc(CSc3nc(C)cc(C)n3)cc2)c1	0%	?	71*	-6%	-21%	61*
Cc1ccc(C)c(N2CCN(C(=O)CN3C(=O)COc4ccc(S(=O)(=O)N5CCC(C)CC5)cc43)CC2)c1	5%	.	.	.	.	.
COc1ccc(/C=N/NC(=O)c2c(C)nc3ccc(Br)cn23)cc1OC	0%	0%	60	22%	-6%	0
CNC(=S)NNC(=O)COc1ccc(C)c(C)c1	?	13µM*	-2	48%	-13%	7
COc1cccc(-c2nc3nc(C)cc(C)n3c2Nc2ccc3c(c2)OCCO3)c1	.	.	.	-24%	.	.
COc1ccccc1NC(=O)N(Cc1ccc2c(c1)OCO2)C1CCN(Cc2ccccc2)CC1	11%	.	.	.	.	.
O=C1CSC(c2ccc(F)cc2)N1c1c(F)cccc1F (stereo not given)	-4%	1%	22	1%	-10%	21*
